Experimental data from PubChem BioAssay AID1159580 (chemical genetic matrix, 2015).
Where “and” joins values, the source holds several entries; their conditions need not be identical. Identical values can stand only once. Out of some 5,500 compounds screened, about 2,000 (36%) were called active. Inconclusive results (about 18%) are left out. Rule as the data show it: active = normalized growth mostly below about 0.91 (no sharp cut-off); inconclusive = no clear call, values can overlap the other calls; inactive = mostly above about 0.92. The list shows a part of the results.

Test: chemical genetic growth profiling, strain panel (AID 1159580);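 also: tested at 20 µM; growth read once vehicle control cultures reached saturation at 30 °C; 1 = growth at the plate median or of vehicle wells; lower values mean less growth of the strain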
Settings: S. cerevisiae deletion strains, growth OD

Measured: normalized growth

COC1=C(OC)C(=O)C(C/C=C(\C)CC/C=C(\C)CC/C=C(\C)CC/C=C(/C)CC/C=C(\C)CC/C=C(\C)CC/C=C(\C)CC/C=C(\C)CC/C=C(\C)CCC=C(C)C)=C(C)C1=O
inactive: locus YAL013W, strain DEP1, hits give low values 0.999 | locus YAL021C, strain ccr4, hits give low values 0.983 | locus YAL026C, strain drs2, hits give low values 0.97 | locus YAL030W, strain snc1, hits give low values 0.989 | locus YBL061C, strain skt5, hits give low values 0.996 | locus YBR009C, strain hhf1, hits give low values 1.01 | locus YBR021W, strain FUR4, hits give low values 1.07 | locus YBR023C, strain chs3, hits give low values 0.978 | locus YBR171W, strain sec66, hits give low values 0.973 | locus YBR229C, strain ROT2, hits give low values 0.959 | locus YBR231C, strain swc5, hits give low values 0.974 | locus YBR279W, strain paf1, hits give low values 0.989 | locus YCL011C, strain gbp2, hits give low values 0.96 | locus YCL016C, strain dcc1, hits give low values 0.994 | locus YCL029C, strain bik1, hits give low values 0.969 | locus YCL069W, strain vba3, hits give low values 0.972 | locus YCR088W, strain abp1, hits give low values 0.972 | locus YDL005C, strain med2, hits give low values 0.977 | locus YDL035C, strain GPR1, hits give low values 1.03 | locus YDL040C, strain nat1, hits give low values 0.983 | locus YDL074C, strain BRE1, hits give low values 1.11 | locus YDL101C, strain DUN1, hits give low values 0.982 | locus YDL134C, strain PPH21, hits give low values 1.01 | locus YDL185W, strain tfp1, hits give low values 0.991 | locus YDL192W, strain arf1, hits give low values 1.02 | locus YDR001C, strain nth1, hits give low values 0.989 | locus YDR069C, strain doa4, hits give low values 0.96 | locus YDR101C, strain arx1, hits give low values 1.02 | locus YDR137W, strain rgp1, hits give low values 0.983 | locus YDR159W, strain sac3, hits give low values 0.963 | locus YDR162C, strain NBP2, hits give low values 0.972 | locus YDR195W, strain ref2 0.963 | locus YDR297W, strain sur2, hits give low values 0.975 | locus YDR318W, strain mcm21, hits give low values 0.984 | locus YDR334W, strain swr1, hits give low values 0.969 | locus YDR335W, strain msn5, hits give low values 0.974 | locus YDR388W, hits give low values 1 | locus YDR392W, strain spt3, hits give low values 0.967 | locus YDR502C, strain sam2, hits give low values 0.989 | locus YEL003W, strain gim4, hits give low values 0.983 | locus YEL037C, strain rad23, hits give low values 0.981 | locus YEL061C, strain CIN8 (second series), hits give low values 0.941 | locus YEL061C, strain CIN8, hits give low values 1.01 | locus YER015W, strain faa2, hits give low values 0.979 | locus YER016W, strain bim1, hits give low values 0.978 | locus YER110C, hits give low values 0.983 | locus YER111C, strain swi4, hits give low values 0.958 | locus YER155C, strain BEM2 (second series), hits give low values 0.982 | locus YER155C, strain BEM2, hits give low values 1 | locus YER167W, strain BCK2, hits give low values 1 | locus YFR010W, strain ubp6, hits give low values 0.964 | locus YGL078C, strain dbp3, hits give low values 1.01 | locus YGL086W, strain mad1, hits give low values 1.04 | locus YGL167C, strain pmr1, hits give low values 0.981 | locus YGL173C, strain kem1, hits give low values 0.982 | locus YGL227W, strain vid30, hits give low values 0.96 | locus YGL240W, strain doc1, hits give low values 0.974 | locus YGL248W, strain PDE1, hits give low values 0.999 | locus YGL253W, strain hxk2, hits give low values 0.988 | locus YGR078C, strain PAC10, hits give low values 0.996 | locus YGR135W, strain pre9, hits give low values 1 | locus YGR252W, strain gcn5, hits give low values 1.02 | locus YHR013C, strain ard1, hits give low values 0.957 | locus YHR027C, strain rpn1, hits give low values 0.968 | locus YHR030C, strain SLT2, hits give low values 1.02 and 1.01 | locus YHR079C, strain IRE1 (second series), hits give low values 0.986 | locus YHR079C, strain IRE1, hits give low values 1.02 | locus YHR094C, strain hxt1, hits give low values 0.999 | locus YHR129C, strain ARP1, hits give low values 1.01 | locus YHR142W, strain chs7, hits give low values 0.972 | locus YHR200W, strain rpn10, hits give low values 0.976 | locus YIL066C, strain RNR3, hits give low values 1.01 | locus YIL073C, strain SPO22, hits give low values 1.03 | locus YIL125W, strain kgd1, hits give low values 0.998 | locus YIR030C, strain dcg1, hits give low values 0.995 | locus YJL092W, strain hpr5, hits give low values 0.958 | locus YJL095W, strain BCK1 (second series), hits give low values 0.973 | locus YJL095W, strain BCK1, hits give low values 1.01 and 0.989 | locus YJL115W, strain asf1, hits give low values 0.969 | locus YJL129C, strain trk1, hits give low values 0.979 | locus YJL134W, strain LCB3, hits give low values 0.991 | locus YJL154C, strain vps35, hits give low values 0.976 | locus YJL164C, strain tpk1, hits give low values 0.999 | locus YJL166W, strain qcr8, hits give low values 0.978 | locus YJL168C, strain set2, hits give low values 0.994 | locus YJL187C, strain SWE1 (second series), hits give low values 0.985 | locus YJL187C, strain SWE1, hits give low values 0.984
